The record followed here is PubChem BioAssay (NCATS).

For assay [1], the system named is Nanoluciferase (engineered Oplophorus gracilirostris luciferase). As to the kind of experiment: Primary Nanoluciferase (NLuc) qHTS assay for identification of artifact compounds. (AID 1845222).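 For activity, negative = inhibition: NLuc secreted into diluted conditioned medium of S16 cells; series mostly up to about 54 µM; 0% = DMSO and -100% = no enzyme.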 Note: potency is the fitted concentration of half-maximal effect. In a few lines: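 Concentration-response data were obtained by luminescence after 5 min with Nano-Glo substrate at 1:100. The enzyme was diluted S16 NLuc-expressing cell medium, preincubated with compound for 15 min at RT. Curves were fitted with a 4-parameter Hill model.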
On the technique in general: Quantitative high-throughput screening tests each substance at several concentrations.

A short description of assay [2]: Primary redox qHTS assay for identification of artifact compounds. (AID 1845223).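 Note: 0% = DMSO and 100% = reference compound.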 The essentials: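 Amplex Red (25 uM) and HRP (250 mU/mL) in HBSS, with compounds for 15 min, then 250 uM DTT for 30 min, room temperature, dark. Fluorescence 525/598 nm read; normalized to DMSO and 10 uM DA3003; Hill fit.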

Structures are written as SMILES. A number with no mark means an inactive call. Inconclusive results are not listed. Activity calls are given as the source filed them. Calls come from the whole dose curve; as a rule, active = well fitted curve in the direction sought with a large enough effect; inconclusive = small, poorly fitted or top-dose-only effect, or another doubt; inactive = no such curve, though single readings can be large; an effect the other way counts as inactive or inconclusive.

On to `COc1c(C)c(OCC(O)C(C)(C)O)cc2c1CNC2=O` (configuration not stated), for which the Potency entry in assay [1] and in assay [2] was “inactive” in each case.

For the compound `COc1ccc(/C=C/C(=O)O[C@@H]2[C@@H](O[C@@H]3O[C@H](CO)[C@@H](O)[C@H](O)[C@H]3O)[C@@H](O)[C@H](O[C@H]3C4C=CO[C@@H](O[C@@H]5O[C@H](CO)[C@@H](O)[C@H](O)[C@H]5O)C4[C@@]4(CO)O[C@@H]34)O[C@H]2C)cc1` (some centres not stated), the activity, negative = inhibition in assay [1] was 1.1% [at 11.6 µM]. Besides, in assay [2], the redox activity (% of DA3003) was 9.47% [at 11.5 µM].

Take `CC1=C2C[C@H]3OC(=O)[C@H](O)[C@@]4(O)[C@@H](C)[C@@H](O)[C@H](O)C([C@@]2(C)[C@H](O)[C@@H](O)C1)[C@@]34C` (some centres not stated): the Potency result in assay [1] and in assay [2] was “inactive” throughout.

Turning to `COc1ccc(Oc2c(Cl)cnn(C3c4ccccc4-c4ccccc43)c2=O)cc1`, the Potency entry in assay [1] and in assay [2] was “inactive” each time.

As for `COC(=O)C1=CO[C@@H](O[C@@H]2O[C@H](CO)[C@@H](O)[C@H](O)[C@H]2O)C2C1CC(O)C2C` (some centres not stated), the Potency entry in assay [1] and in assay [2] was “inactive” throughout.

As to `CCOc1ccc(-c2cc(NC(=O)c3c(F)cccc3F)c(C(=O)O)s2)cc1`, the Potency in assay [1] was 12 µM (active). In assay [2], the Potency entry was “inactive”.

For `C#CCCCn1cc(-c2cccc3c2N[C@@H](C)CC(=O)N3)cn1`, the Potency result in assay [1] and in assay [2] was “inactive” each time.

As for `OC[C@@]1(O)CO[C@@H](OC[C@H]2O[C@@H](Oc3ccccc3)[C@H](O)[C@@H](O)[C@@H]2O)[C@@H]1O`, the Potency entry in assay [1] and in assay [2] was “inactive” in each case.

As for `Cc1cc(Cn2cnc3c2CC(C(=O)O)N(C(=O)C(c2ccccc2)c2ccccc2)C3)ccc1N(C)C` (configuration not stated), the Potency result in assay [1] and in assay [2] was “inactive” throughout.

Take `C=C1[C@H](OC(C)=O)[C@H]2[C@@H](OC(C)=O)C(C)C[C@]2(OC(C)=O)C(=O)[C@H](C)/C=C/C(C)(C)C(=O)[C@H](OC(=O)C(C)C)[C@H]1OC(C)=O` (some centres not stated): the Potency entry in assay [1] and in assay [2] was “inactive” in each case.

On to `CC1(C)CC[C@]2(C(=O)O)CC[C@]3(C)C(=CCC4[C@@]5(C)C[C@H](O)[C@H](O[C@@H]6O[C@H](CO)[C@@H](O)[C@H](O)[C@H]6O)[C@@](C)(CO)C5[C@H](O)C[C@]43C)[C@@H]2C1` (some centres not stated), for which the Potency result in assay [1] and in assay [2] was “inactive” each time.

Regarding `C/C(=C/CO)CC[C@H]1[C@]2(C)C[C@H](O)CC(C)(C)[C@H]2CC[C@]1(C)O`, the Potency entry in assay [1] and in assay [2] was “inactive” each time.

For the compound `Fc1cccc(CN(C2=NCCN2)c2c(Cl)cccc2Cl)c1`, the Potency result in assay [1] and in assay [2] was “inactive” each time.

As to `CCC(C)C(N)C(=O)NCCN1CCOCC1` (configuration not stated), the Potency entry in assay [1] and in assay [2] was “inactive” in each case.

As to `CC1OC(OC2C(OC3C(O[C@H]4CC[C@@]5(C)C(CC[C@]6(C)C5CC=C5C7CC(C)(C)CC(O)[C@]7(C)CC[C@]56C)C4(C)C)OC(C(=O)O)C(O)C3O)OCC(O)C2O)C(O)C(O)C1O` (some centres not stated), in assay [1], the activity, negative = inhibition was 4.85% [at 11.6 µM]. In addition, the redox activity (% of DA3003) in assay [2] is 9.66% [at 11.5 µM].

Regarding `COc1cc(/C=C/C(=O)O[C@H]2[C@H](O)[C@@H](CO)O[C@@]2(CO)O[C@H]2O[C@H](CO)[C@@H](O)[C@H](O)[C@H]2O)cc(OC)c1O`, the Potency result in assay [1] and in assay [2] was “inactive” in each case.

For `COC(=O)C1=CO[C@@H](O[C@@H]2O[C@H](CO)[C@@H](O)[C@H](O)[C@H]2O)[C@@H]2C(C)CC(=O)[C@]12O` (some centres not stated), the Potency entry in assay [1] and in assay [2] was “inactive” throughout.

As to `Oc1ccc(CC2NCCc3cc(O)c(O)cc32)cc1` (configuration not stated), the Potency result in assay [1] and in assay [2] was “inactive” throughout.

For the compound `CC(C)C1NC(=O)C(CC2(O)c3ccccc3N3C(=O)C(Cc4ccccc4)NC32)NC1=O` (configuration not stated), the Potency entry in assay [1] and in assay [2] was “inactive” throughout.

On to `C/C(=C\CCC(C)C1CC(O)C2(C)C3CCC4C(C)(C)C(OC5OCC(O)C(O)C5O)CCC45CC35CC(O)C12C)C(=O)O` (configuration not stated), for which the Potency entry in assay [1] and in assay [2] was “inactive” in each case.

For the compound `CC1=CCC(O)C2(C)CCC3C(C)C(=O)OC3C12` (configuration not stated), the Potency entry in assay [1] and in assay [2] was “inactive” in each case.

As to `CCC(CC)CC1(C(=O)Nc2ccccc2SC(=O)C(C)C)CCCCC1`, the Potency result in assay [1] and in assay [2] was “inactive” throughout.

Turning to `Cc1ccc2nc(NC(=O)CSc3nc4c(c(=O)n3-c3ccc(F)cc3)SCC4)sc2c1`, the Potency result in assay [1] and in assay [2] was “inactive” throughout.

For the compound `CC(=O)O[C@@H]1CC2C(C)(C)C(=O)C=C[C@]2(C)C2CC[C@]3(C)C(=CC(=O)[C@@H]3c3ccoc3)[C@@]21C` (some centres not stated), the Potency result in assay [1] and in assay [2] was “inactive” each time.

For `COc1cccc(C)c1C(=O)O[C@@H]1C[C@H](O[C@H]2[C@H](O)C[C@H](O[C@@H]3CCC[C@H]4[C@H]3C=C[C@@H]3CCCC/C=C/[C@H]5C=C(C(=O)O)[C@@H](C)C[C@@]56OC(=O)C(=C6O)OC(=O)[C@@]34C)O[C@@H]2C)O[C@H](C)[C@H]1O`, in assay [1], the activity, negative = inhibition was 4.95% [at 11.6 µM]. For the same compound, the redox activity (% of DA3003) in assay [2] is -8.49% [at 11.5 µM].

Consider `FC(F)(F)Oc1ccc(-c2ccc3nnc(C(F)(F)F)n3c2)cc1`, for which the Potency result in assay [1] and in assay [2] was “inactive” in each case.
